Consider 5 compounds from PubChem BioAssay.

Assay [1] can be described thus: SU-DIPG-VI glioma cell viability, MIPE4.0 library, CellTiter-Glo luminescence, qHTS (AID 1347066; cut-off not given, nearly all actives have AC50 up to about 30 µM;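 also: cells exposed to compound for 48 hours before readout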). The conditions noted are these: CellTiter-Glo ATP luminescence. (In general: Cellular ATP, detected with luciferase, serves as a proxy for viable cell number.)
A short description of assay [2]: SU-DIPG-XXV glioma cell viability, MIPE5.0 library, qHTS (AID 1347068; cut-off not given, nearly all actives have IC50 up to about 30 µM). On the technique in general: Quantitative high-throughput screening tests each substance at several concentrations.
Assay [3] in a line: phospholipid biosynthesis inhibitors in animal cells, primary screen, cell-based, LOPAC library, screen 4 (AID 1347384; call rule not given here). The conditions noted are these: phospholipid biosynthesis inhibition screen, at 10 µM.
Assay [4] in a line: survival rescue of mitochondrial mutant cells in low glucose, primary screen, MELAS cybrids, Rieske KO mouse fibroblasts, CellTiter-Glo (AID 1508586).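 Also: z relative to plate mean and SD of compound and empty wells.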
For assay [5], the target named is NAD(+) hydrolase SARM1 (Homo sapiens) (UniProt Q6SZW1). The assay can be described thus: SARM1 TIR NADase inhibitors, cell lysate, NAD-Glo luminescence (AID 1508614;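 active = compound whose remaining NAD level is above about 45 nM, limit read from the data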;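 also: higher remaining NAD means stronger inhibition of SARM1 NADase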). As to conditions: SAM-TIR HEK293T lysate NADase, at 1 µM, stronger effect = higher value.
Assay [6] has as its target Mitogen-activated protein kinase 7 (Homo sapiens) (UniProt Q13164). The assay can be described thus: ERK5 transactivation activators in reporter cells, primary screen, cell-based, HTS (AID 1508626;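 active = luciferase signal above three times the same-plate solvent-only control wells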;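 also: luciferase driven by Gal4-ERK5 fusion binding five Gal4 sites before minimal TATA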). As to conditions: HeLa Gal4-ERK5 transactivation, 18 h, at 5 µM, stronger effect = higher value.
Assay [7] in a line: viability rescue of complex I mutant cybrids, primary screen, cell-based, galactose medium, ATP luminescence (AID 1645843;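 active = z-score of at least 1.8 in each of two replicates, scored against plate mean and spread of sample wells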;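 also: positive z means more ATP and so rescue of galactose-driven cybrid death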). The conditions noted are these: complex I mutant cybrid cells, 72 h, stronger effect = higher value.
The nature of assay [8]: LFS_MB_P medulloblastoma growth inhibition, cell-based, chromothripsis tumors, cisplatin or BGB combos (AID 1671449; in the data active = inhibition above about 80%;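 also: cells exposed for 96 hours; 0% = vehicle DMSO and 100% = killing by high DMSO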). The conditions noted are these: LFS_MB_P medulloblastoma cells.
Assay [9] can be described thus: HDN33 neuroblastoma growth inhibition, cell-based, chromothripsis tumors, cisplatin or BGB combos (AID 1671450; in the data active = inhibition above about 80%;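 also: cells exposed to compound for four days; 0% = vehicle DMSO and 100% = cell killing by high DMSO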). As to conditions: HDN33 neuroblastoma cells, stronger effect = higher value.
Assay [10] is described as follows: ICB984 medulloblastoma cell growth inhibition, synergistic combos for chromothripsis tumors, cisplatin or BGB combos (AID 1671451; call rule not given here;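 also: cells exposed for 96 hours before readout; 0% = vehicle DMSO and 100% = killing by high DMSO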). As to conditions: ICB984 medulloblastoma cells, drug combinations, stronger effect = higher value.
Assay [11] is described as follows: LFS_MB_1R medulloblastoma cell growth inhibition, synergistic combos for chromothripsis tumors, cisplatin or BGB combos (AID 1671452; in the data active = inhibition above about 80%;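 also: cells exposed for 96 hours before readout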). As to conditions: LFS_MB_1R medulloblastoma cells, stronger effect = higher value.
Assay [12] is described as follows: HTB85 osteosarcoma cell growth inhibition, synergistic combos for chromothripsis tumors, BGB or cisplatin IC20 combos (AID 1671453; in the data active = inhibition above about 80%;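 also: cells exposed for 96 hours before readout; 0% = vehicle DMSO and 100% = high DMSO killing control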). As to conditions: HTB85 osteosarcoma cells, drug combinations, stronger effect = higher value.
A short description of assay [13]: CRL2098 osteosarcoma cell growth inhibition, synergistic combos for chromothripsis tumors, BGB or cisplatin IC20 combos (AID 1671454; in the data active = inhibition above about 80%;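 also: cells exposed for 96 h before readout; 0% = vehicle DMSO and 100% = killing by high DMSO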). The conditions noted are these: CRL2098 osteosarcoma cells, drug combinations, stronger effect = higher value.
Assay [14] in a line: HD-MB03 medulloblastoma cell growth inhibition, synergistic combos for chromothripsis tumors, BGB or cisplatin IC20 combos (AID 1671455; in the data active = inhibition above about 83%;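 also: 0% = vehicle DMSO and 100% = high DMSO as cytotoxic control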). As to conditions: HD-MB03 medulloblastoma cells, stronger effect = higher value.
Assay [15] is described as follows: sensitizers of A549 cells to miR-34 induction, primary screen, imaging, A549 dox-inducible miR-34, nuclei and caspase counts (AID 1347080;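 active = compounds whose cell count with miR-34 switched on is under 0.7 times the count with it off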). As to conditions: A549 miR-34 inducible, Hoechst nuclei count, 48 h.
Setting [16] is: MELAS cybrid survival, CellTiter-Glo 48 h, stronger effect = higher value.
Setting [17] is: Rieske KO mouse fibroblast survival, CellTiter-Glo 72 h.
[18] abbreviates: measured here: combination with BGB IC40, at 0.05 µM.
The mark [19] stands for this setting: stronger effect = lower value, cell number ratio, induced over uninduced.
Where [20] appears, read: measured here: relative caspase fold change +Dox/-Dox.
Where [21] appears, read: measured here: total cells with miR-34 induction, stronger effect = lower value.
Setting [22] is: measured here: total cells without miR-34 induction.

As usually defined, the inhibition is the drop in the measured response relative to a control, in per cent. One may read the AC50 as the concentration at which the activity in the assay is half-maximal.

Values joined by “and” are separate entries in the source; they are usually repeats but may differ in a detail not shown here. Identical values can stand only once. Inconclusive results are not listed. Active and inactive are the calls of the source.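 The calls were made as follows, unless noted: active = mean z-score across replicates of 1.96 or higher in either the MELAS or the Rieske mutant cell line; inactive = the rest.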

Sequence of NAD(+) hydrolase SARM1 (Homo sapiens) (Q6SZW1 whole entry, looked up, the tested form may be a part): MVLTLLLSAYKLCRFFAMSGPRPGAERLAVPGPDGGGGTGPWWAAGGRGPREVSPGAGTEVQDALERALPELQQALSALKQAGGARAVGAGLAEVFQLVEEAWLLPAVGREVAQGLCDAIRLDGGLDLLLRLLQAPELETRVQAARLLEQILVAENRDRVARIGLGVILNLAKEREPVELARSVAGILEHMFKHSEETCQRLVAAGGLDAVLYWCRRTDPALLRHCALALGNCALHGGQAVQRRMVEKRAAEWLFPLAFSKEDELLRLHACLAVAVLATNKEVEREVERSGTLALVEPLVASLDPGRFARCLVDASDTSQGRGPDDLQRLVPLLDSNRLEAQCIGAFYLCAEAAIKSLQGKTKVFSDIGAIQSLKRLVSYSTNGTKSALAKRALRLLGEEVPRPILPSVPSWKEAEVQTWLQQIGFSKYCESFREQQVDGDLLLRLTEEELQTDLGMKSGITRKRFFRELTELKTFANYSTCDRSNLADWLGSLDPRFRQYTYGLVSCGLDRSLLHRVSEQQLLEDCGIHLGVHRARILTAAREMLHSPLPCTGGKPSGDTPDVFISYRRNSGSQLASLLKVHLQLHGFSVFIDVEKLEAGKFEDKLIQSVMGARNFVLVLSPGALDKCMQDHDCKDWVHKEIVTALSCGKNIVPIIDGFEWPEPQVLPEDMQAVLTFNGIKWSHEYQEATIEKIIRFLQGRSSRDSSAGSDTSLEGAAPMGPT
Sequence of Mitogen-activated protein kinase 7 (Homo sapiens) (Q13164 whole entry, looked up, the tested form may be a part): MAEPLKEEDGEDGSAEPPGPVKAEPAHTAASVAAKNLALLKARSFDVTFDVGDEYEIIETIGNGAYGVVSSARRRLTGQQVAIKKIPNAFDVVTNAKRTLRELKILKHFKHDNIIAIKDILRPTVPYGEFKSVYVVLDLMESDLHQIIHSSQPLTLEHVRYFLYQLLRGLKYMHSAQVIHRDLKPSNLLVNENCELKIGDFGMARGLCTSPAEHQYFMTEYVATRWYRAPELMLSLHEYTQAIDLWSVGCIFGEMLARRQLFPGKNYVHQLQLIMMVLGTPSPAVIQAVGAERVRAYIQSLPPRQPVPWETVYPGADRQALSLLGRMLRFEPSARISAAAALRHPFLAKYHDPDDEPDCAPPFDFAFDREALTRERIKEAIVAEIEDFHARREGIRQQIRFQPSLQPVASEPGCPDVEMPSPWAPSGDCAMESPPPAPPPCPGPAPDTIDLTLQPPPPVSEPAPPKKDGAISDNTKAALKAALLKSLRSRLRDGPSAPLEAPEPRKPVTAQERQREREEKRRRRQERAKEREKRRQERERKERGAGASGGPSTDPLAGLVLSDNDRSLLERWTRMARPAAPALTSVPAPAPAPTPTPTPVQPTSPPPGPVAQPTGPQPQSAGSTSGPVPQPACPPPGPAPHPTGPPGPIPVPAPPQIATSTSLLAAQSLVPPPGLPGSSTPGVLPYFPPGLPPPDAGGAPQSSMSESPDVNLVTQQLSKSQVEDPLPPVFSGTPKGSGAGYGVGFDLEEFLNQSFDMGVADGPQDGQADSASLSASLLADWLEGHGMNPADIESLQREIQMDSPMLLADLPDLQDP

As for `Cc1oncc1C(=O)Nc1ccc(C(F)(F)F)cc1`, the call in assay [1], in assay [2] and in assay [3] was inactive. Also, the z-score in [4] (setting [16]) is -0.557 (inactive) and -0.339 (inactive) and -0.166 (inactive); in assay [4] (setting [17]), 0.617 and 0.893 and 0.301; in assay [7] it was 1.22 (inactive) and 1.26 (inactive) and 0.055 (inactive). Besides, the remaining NAD in [5] was 10 nM (inactive). Further, the luciferase signal in assay [6] was 120 AU (inactive). Also, the inhibition in [8] (at 0.5 µM, stronger effect = higher value) was -30.3% (inactive); in assay [8] (measured here: combination with BGB IC20, at 0.005 µM) it was -32.3%; in assay [8] (measured here: combination with BGB IC40, at 0.005 µM), -17.1%; in assay [8] (setting [18]), -23.8%; in assay [8] (measured here: combination with cisplatin, at 0.5 µM, stronger effect = higher value) it was -32.5%; in assay [8] (measured here: combination with cisplatin, at 5 µM, stronger effect = higher value), 34.4%. In addition, the inhibition is 22.1% in [9] (BGB combo, at 5 µM); -14.7% (inactive) in [9] (at 0.5 µM); 36.7% in assay [9] (cisplatin combo, at 5 µM); 2.4% in [9] (measured here: with BGB IC20 combination, at 0.5 µM); -16.7% in assay [9] (measured here: with cisplatin IC20 combination, at 0.5 µM); 48% in [9] (single agent, at 5 µM). The inhibition was 16.5% in assay [10] (BGB IC20 combo, at 0.005 µM); -7.12% in assay [10] (BGB IC40 combo, at 0.005 µM); 33.8% in assay [10] (BGB IC40 combo, at 0.05 µM); -22.9% (inactive) in [10] (at 0.5 µM); 31.4% in assay [10] (cisplatin combo, at 0.05 µM); -18.9% in assay [10] (cisplatin combo, at 0.5 µM). Moreover, the inhibition in assay [10] (cisplatin combo, at 5 µM) is -28.5%; in assay [10] (measured here: 5 uM single agent, at 5 µM), 9.62%; in assay [11] (at 0.5 µM), -18.1% (inactive); in [11] (setting [18]) it was -48.9%; in assay [11] (measured here: combination with cisplatin, at 0.5 µM), -43.1%; in assay [11] (measured here: combination with cisplatin, at 5 µM) it was -31%. The inhibition in assay [12] (at 0.5 µM) is -9.93% (inactive); in assay [12] (measured here: with BGB IC20, at 0.5 µM), -10.4%; in assay [12] (measured here: with BGB IC20, at 5 µM), 14.1%; in assay [12] (measured here: with cisplatin IC20, at 0.5 µM), -18.2%; in assay [12] (measured here: with cisplatin IC20, at 5 µM) it was 0.987%; in [12] (single agent, at 5 µM) it was 24.3%. Moreover, the inhibition in [13] (at 0.5 µM) was -47.6% (inactive); in assay [13] (measured here: combination with BGB at IC20, at 0.5 µM), -10.4%; in [13] (measured here: combination with cisplatin at IC20, at 0.5 µM), -126%; in assay [14] (at 0.5 µM) it was 1.82% (inactive); in [14] (measured here: combo with BGB at IC20, at 0.5 µM), -13.1%; in [14] (measured here: combo with cisplatin at IC20, at 0.5 µM) it was 15.3%.
Turning to `CS(=O)(=O)c1ccc([C@@H](O)[C@@H](CO)NC(=O)C(Cl)Cl)cc1`, the outcome in assay [1] was inactive. For the same compound, the fold change is 0.9 (inactive) and 0.984 (inactive) in assay [15] (setting [19]); 1.05 and 2.01 in [15] (setting [20]). For the same compound, the cell count in assay [15] (setting [21]) was 7540 and 11000; in assay [15] (setting [22]) it was 8380 and 11100. The results for the z-score in assay [4] (setting [16]) and in [4] (setting [17]) were 0.78 (inactive) and -3.27, respectively. For the same compound, the remaining NAD in assay [5] is 23 nM (inactive). The luciferase signal in assay [6] is 44 AU (inactive).
Consider `CN1CCN(CCCN2c3ccccc3Sc3ccc(Cl)cc32)CC1`, for which the AC50 in assay [1] is 16.6 µM (active). Moreover, the z-score in assay [4] (setting [16]) is -0.995 (inactive); in [4] (setting [17]) it was -0.206; in [7] it was -1.35 (inactive) and -1.42 (inactive). Also, the remaining NAD in [5] was 10 nM (inactive). Moreover, the luciferase signal in assay [6] was 80 AU (inactive).
As for `Nc1ccc(S(=O)(=O)Nc2ccccn2)cc1`, the compound was classed as inactive in assay [1]. For the same compound, the fold change in [15] (setting [19]) was 0.875 (inactive) and 0.859 (inactive); in assay [15] (setting [20]), 1.07 and 2.95. Further, the cell count in assay [15] (setting [21]) was 9140 and 10900; in [15] (setting [22]), 10400 and 12600. For the same compound, the figures for the z-score in assay [4] (setting [16]) and in [4] (setting [17]) were -0.349 (inactive) and 0.469, respectively. In assay [5], the remaining NAD was 10 nM (inactive). For the same compound, the luciferase signal in assay [6] was 64 AU (inactive).
For `OC[C@H]1O[C@@H](Oc2ccc(O)cc2)[C@H](O)[C@@H](O)[C@@H]1O`, the compound was classed as inactive in assay [1]. Moreover, the fold change is 0.914 (inactive) in [15] (setting [19]) and 0.569 in assay [15] (setting [20]). The cell count in assay [15] (setting [21]) was 9130; in [15] (setting [22]), 9990. Besides, the z-score in assay [4] (setting [16]) was 0.856 (inactive); in [4] (setting [17]), 0.44. Further, in [6], the luciferase signal was 48 AU (inactive).
